Data published in PubChem BioAssay.
Calls of active or inactive are those of the source.

Key:
[1] = test system: Plasmodium falciparum Sir2 (PF13_0152, Sir2A); experiment: pfSir2 binders on small-molecule microarrays, primary screen, biochemical, small-molecule microarray, 635 nm fluorescence (AID 1098); settings: small-molecule microarray binding, fluorescence 635 nm; higher = more signal;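 note: score merges spot fluorescence intensity with its signal-to-noise ratio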
[2] = small-molecule microarray binders of probe aDKK1, primary screen, biochemical, biotinylated probe, 635/667 nm fluorescence (AID 1099); settings: higher = more signal;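 note: score merges 667nm spot fluorescence with signal to noise across triplicate slides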
[3] = small-molecule microarray binders of probe aCHRDL2, primary screen, biochemical, biotinylated probe, 635/667 nm fluorescence (AID 1100); settings: higher = more signal
[4] = splicing luciferase reporter signal modulators, primary screen, spliceosome inhibition project, cell-based, HEK293, splice +/- reporter (AID 1101); settings: luminescence, 24 h, higher = more signal, called active from +8 up or from −8 down;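 note: HEK293 cells carrying a splicing-competent luciferase reporter gene; test concentration not given here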
[5] = target: Fibroblast growth factor 10 (Homo sapiens) (UniProt O15520); experiment: FGF10 binders on small-molecule microarrays, primary screen, biochemical, small-molecule microarray, 635 nm fluorescence (AID 1102); settings: FGF10 binding, fluorescence 635 nm, higher = more signal
[6] = test system: glycogen synthase kinase-3 (GSK3A per assay name; protocol says GSK3B); experiment: GSK3 binders on small-molecule microarrays, primary screen, biochemical, small-molecule microarray, 635 nm fluorescence, GSK3A (AID 1103); settings: small-molecule microarray binding, fluorescence 635 nm; higher = more signal; note: the record names both GSK3A and GSK3B
[7] = target: Epidermal growth factor receptor (Homo sapiens) (UniProt P00533); experiment: EGFR binders on small-molecule microarrays, primary screen, biochemical, small-molecule microarray, 635 nm fluorescence (AID 1104); settings: EGFR binding, higher = more signal;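 note: score merges 667 nm emission intensity with spot signal to noise over triplicate slides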
[8] = target: Follistatin-related protein 3 (Homo sapiens) (UniProt O95633); experiment: FSTL3 binders on small-molecule microarrays, primary screen, biochemical, small-molecule microarray, 635 nm fluorescence (AID 1105); settings: FSTL3 binding, higher = more signal;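 note: score merges emission near 667 nm and signal to noise per printed spot across three slides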
[9] = target: Dickkopf-related protein 1 (Homo sapiens) (UniProt O94907); experiment: DKK1 binders on small-molecule microarrays, primary screen, biochemical, small-molecule microarray, 635 nm fluorescence scan (AID 1106); settings: DKK1 binding, higher = more signal;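 note: score merges emission near 667 nm with signal to noise over three replicate slides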
[10] = test system: Inhibin beta A chain (activin A); experiment: INHBA (activin A) binders on microarrays, primary screen, biochemical, small-molecule microarray, 635 nm fluorescence scan (AID 1107); settings: small-molecule microarray binding, higher = more signal;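 note: mouse activin A protein probed at 4.33 µg/mL on printed slides; score merges bound-protein fluorescence near 667 nm with spot signal-to-noise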
[11] = test system: Human papillomavirus type 1a protein E7 (residues 44-93); experiment: HPV1a E7 fragment binders on microarrays, primary screen, biochemical, small-molecule microarray, residues 44-93, 635 nm fluorescence (AID 1108); settings: small-molecule microarray binding, fluorescence 635 nm; higher = more signal;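 note: E7 fragment applied at 1 µg/mL in TBST for 1 h at 4 C; score combines spot fluorescence with its signal to noise ratio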
[12] = modulators of HCV replicon luciferase signal, primary screen, HCV replication inhibitor project, Huh7 cells, luciferase reporter (AID 1109); settings: 48 h, higher = more signal;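 note: huh7 hepatoma cells harbouring a luciferase neomycin HCV replicon reporter; luciferase luminescence as measure of HCV replicon replication; test concentration not given here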
[13] = target: Left-right determination factor 2 (Homo sapiens) (UniProt O00292); experiment: LEFTY2 binders on small-molecule microarrays, primary screen, biochemical, small-molecule microarray, 635 nm fluorescence scan (AID 1110); settings: LEFTY2 binding, higher = more signal
[14] = target: Calmodulin-1 (Homo sapiens) (UniProt P0DP23); experiment: CALM1 binders on microarrays, EGTA buffer, profiling panel, biochemical, small-molecule microarray, Cy5-labelled CALM1 (AID 1111); settings: Cy5-CALM1 binding fluorescence, higher = more signal;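 note: labelled calmodulin applied in Tris saline Tween buffer holding calcium plus EGTA and DTT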
[15] = target: Calmodulin-1 (Homo sapiens) (UniProt P0DP23); experiment: calcium-bound CALM1 binders on microarrays, profiling panel, artefact control for SMM control-protein annotation, biochemical, small-molecule microarray, Cy5-labelled CALM1, plus calcium (AID 1112); settings: Cy5-CALM1 binding fluorescence, higher = more signal;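 note: score merges spot fluorescence with signal to noise from triplicate slides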
[16] = small-molecule microarray binders of probe aWnt5a, primary screen, biochemical, biotinylated probe, 635/667 nm fluorescence (AID 1113); settings: higher = more signal;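 note: score merges 667 nm fluorescence intensity with signal-to-noise per printed feature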
[17] = small-molecule microarray binders of probe aShh, primary screen, biochemical, biotinylated probe, 635/667 nm fluorescence (AID 1114); settings: higher = more signal;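 note: probe is biotin-labelled aShh protein from a stem cell growth factor screen; measures binding of labelled protein to compounds printed on the slide; score merges feature fluorescence at 667 nm with signal-to-noise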
[18] = small-molecule microarray binders of probe aNog, primary screen, biochemical, biotinylated probe, 635/667 nm fluorescence (AID 1115); settings: higher = more signal;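 note: probe is biotinylated aNog protein used at 0.15 µg/mL for 1 h at 4 C; z-score combines 667 nm fluorescence of each spot with its signal to noise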
[19] = target: Torsin-1A-interacting protein 1 (Homo sapiens) (UniProt Q5JTV8); experiment: LAP1 binders from COS7 cell lysate, primary screen, small-molecule microarray, 635/667 nm fluorescence (AID 1116); settings: COS7-hLAP1 lysate binding, 635 nm fluorescence, higher = more signal
[20] = target: Alpha-bungarotoxin (Bungarus multicinctus) (UniProt P60615); experiment: alpha-bungarotoxin binders on microarray, profiling panel, artefact control for SMM control protein annotation, biochemical, small-molecule microarray, Alexa647 label, 635/667 nm fluorescence (AID 1117); settings: alpha-BTX-A647 binding fluorescence, higher = more signal
Chain of Alpha-bungarotoxin (Bungarus multicinctus) (P60615 whole entry, looked up): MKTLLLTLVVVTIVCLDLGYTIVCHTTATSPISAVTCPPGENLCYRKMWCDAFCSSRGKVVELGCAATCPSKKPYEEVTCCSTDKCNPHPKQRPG

Chain of Follistatin-related protein 3 (Homo sapiens) (O95633 whole entry, looked up): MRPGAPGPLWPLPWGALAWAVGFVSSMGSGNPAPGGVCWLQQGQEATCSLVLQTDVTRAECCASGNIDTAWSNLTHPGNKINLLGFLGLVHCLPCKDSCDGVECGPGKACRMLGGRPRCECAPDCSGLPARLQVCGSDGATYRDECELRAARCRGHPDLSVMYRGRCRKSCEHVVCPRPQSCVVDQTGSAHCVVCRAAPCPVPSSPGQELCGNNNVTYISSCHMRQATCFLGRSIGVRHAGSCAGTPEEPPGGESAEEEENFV
Chain of Torsin-1A-interacting protein 1 (Homo sapiens) (Q5JTV8 whole entry, looked up): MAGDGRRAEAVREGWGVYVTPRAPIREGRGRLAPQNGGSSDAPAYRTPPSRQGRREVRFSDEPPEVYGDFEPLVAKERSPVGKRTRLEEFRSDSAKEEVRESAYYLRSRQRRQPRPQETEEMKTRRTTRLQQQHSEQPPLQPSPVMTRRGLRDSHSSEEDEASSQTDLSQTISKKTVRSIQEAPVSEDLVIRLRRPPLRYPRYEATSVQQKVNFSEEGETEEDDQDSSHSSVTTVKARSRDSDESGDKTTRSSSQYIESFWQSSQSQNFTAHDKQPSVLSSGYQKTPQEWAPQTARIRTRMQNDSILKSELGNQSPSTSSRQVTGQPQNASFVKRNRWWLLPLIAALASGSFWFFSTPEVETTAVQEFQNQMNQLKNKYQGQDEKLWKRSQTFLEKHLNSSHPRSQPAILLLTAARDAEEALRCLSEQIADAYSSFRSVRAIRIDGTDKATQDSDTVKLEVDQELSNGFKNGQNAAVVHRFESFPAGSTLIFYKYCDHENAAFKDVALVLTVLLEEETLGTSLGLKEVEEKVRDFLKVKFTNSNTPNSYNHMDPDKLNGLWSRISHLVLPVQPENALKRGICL
Chain of Dickkopf-related protein 1 (Homo sapiens) (O94907 whole entry, looked up): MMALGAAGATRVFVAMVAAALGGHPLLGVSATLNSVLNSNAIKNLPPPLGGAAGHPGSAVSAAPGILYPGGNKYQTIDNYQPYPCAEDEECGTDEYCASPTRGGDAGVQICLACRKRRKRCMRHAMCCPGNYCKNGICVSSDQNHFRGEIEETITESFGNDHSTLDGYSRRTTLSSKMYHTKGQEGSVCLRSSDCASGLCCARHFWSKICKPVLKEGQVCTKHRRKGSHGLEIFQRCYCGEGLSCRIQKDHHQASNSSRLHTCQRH
Chain of Fibroblast growth factor 10 (Homo sapiens) (O15520 whole entry, looked up): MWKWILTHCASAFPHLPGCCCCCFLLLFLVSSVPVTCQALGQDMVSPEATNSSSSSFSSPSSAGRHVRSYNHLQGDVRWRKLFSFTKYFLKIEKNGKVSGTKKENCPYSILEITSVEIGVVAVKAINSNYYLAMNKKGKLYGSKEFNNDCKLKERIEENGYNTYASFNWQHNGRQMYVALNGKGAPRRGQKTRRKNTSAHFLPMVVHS
Chain of Left-right determination factor 2 (Homo sapiens) (O00292 whole entry, looked up): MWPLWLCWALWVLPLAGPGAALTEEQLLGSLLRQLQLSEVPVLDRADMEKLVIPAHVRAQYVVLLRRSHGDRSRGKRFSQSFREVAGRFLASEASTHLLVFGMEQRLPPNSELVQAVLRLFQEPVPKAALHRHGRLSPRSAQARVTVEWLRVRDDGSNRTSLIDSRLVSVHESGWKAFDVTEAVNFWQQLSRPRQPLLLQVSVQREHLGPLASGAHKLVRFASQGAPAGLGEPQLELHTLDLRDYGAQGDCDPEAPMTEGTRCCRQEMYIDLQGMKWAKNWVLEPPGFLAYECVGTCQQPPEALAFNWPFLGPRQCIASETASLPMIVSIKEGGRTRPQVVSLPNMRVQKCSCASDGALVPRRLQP
Chain of Epidermal growth factor receptor (Homo sapiens) (P00533 whole entry, looked up): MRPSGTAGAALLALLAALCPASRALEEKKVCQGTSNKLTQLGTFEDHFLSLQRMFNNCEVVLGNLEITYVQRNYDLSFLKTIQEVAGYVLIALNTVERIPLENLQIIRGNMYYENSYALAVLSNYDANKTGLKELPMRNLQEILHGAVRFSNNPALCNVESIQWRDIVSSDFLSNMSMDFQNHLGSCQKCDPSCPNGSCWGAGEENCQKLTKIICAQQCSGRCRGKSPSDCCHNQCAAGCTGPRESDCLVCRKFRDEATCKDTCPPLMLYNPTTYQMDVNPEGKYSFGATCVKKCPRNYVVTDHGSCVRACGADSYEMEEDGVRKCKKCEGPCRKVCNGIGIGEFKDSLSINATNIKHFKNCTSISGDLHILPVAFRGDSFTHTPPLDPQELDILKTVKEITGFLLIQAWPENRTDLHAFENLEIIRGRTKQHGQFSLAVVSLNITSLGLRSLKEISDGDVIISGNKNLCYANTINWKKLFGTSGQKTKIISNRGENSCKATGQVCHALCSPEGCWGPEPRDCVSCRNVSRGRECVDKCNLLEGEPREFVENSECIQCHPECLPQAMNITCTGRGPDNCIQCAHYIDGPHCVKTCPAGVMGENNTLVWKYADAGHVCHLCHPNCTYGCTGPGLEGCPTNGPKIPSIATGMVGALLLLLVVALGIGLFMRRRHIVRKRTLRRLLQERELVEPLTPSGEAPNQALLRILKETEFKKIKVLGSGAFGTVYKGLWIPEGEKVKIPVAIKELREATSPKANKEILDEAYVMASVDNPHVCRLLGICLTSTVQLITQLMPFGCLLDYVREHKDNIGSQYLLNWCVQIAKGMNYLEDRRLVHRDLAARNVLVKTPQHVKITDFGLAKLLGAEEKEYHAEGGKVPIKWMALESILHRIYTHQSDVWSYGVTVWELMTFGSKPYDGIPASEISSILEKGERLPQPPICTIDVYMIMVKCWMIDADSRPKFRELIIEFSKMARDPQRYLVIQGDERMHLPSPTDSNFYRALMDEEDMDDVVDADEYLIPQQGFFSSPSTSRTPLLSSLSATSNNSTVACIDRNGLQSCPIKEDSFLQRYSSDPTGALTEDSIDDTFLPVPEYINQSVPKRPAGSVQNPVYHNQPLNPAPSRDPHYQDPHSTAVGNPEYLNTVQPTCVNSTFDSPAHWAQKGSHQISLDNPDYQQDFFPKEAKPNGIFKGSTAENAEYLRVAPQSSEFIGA

SMILES	composite z-score [1]	composite z-score [2]	composite z-score [3]	z-score [4]	composite z-score [5]	composite z-score [6]	composite z-score [7]	composite z-score [8]	composite z-score [9]	composite z-score [10]	composite z-score [11]	z-score [12]	composite z-score [13]	composite z-score [14]	composite z-score [15]	composite z-score [16]	composite z-score [17]	composite z-score [18]	composite z-score [19]	composite z-score [20]
CC(C)C(=C=CC[C@H](O)c1cccc(OCCO)c1)CCO	0.899	-0.363	-0.148	-1.02 (inactive)	1.18	-0.739	-0.209	-0.0067	-0.264	0.148	0.133	0.121	-0.0916	-0.427	-0.224	-0.0165	0.201	-0.272	0.0879	0.115
C=CCOC(=O)[C@H]1[C@@H]2C(=O)O[C@@H](c3ccccc3)[C@@H](c3ccccc3)N2[C@@H](c2ccc(OCCOC(=O)[C@H]3C[C@H]4C(=O)N[C@@H](CCCCNC(C)=O)C(=O)N4[C@H]3c3cccc(OCCO)c3)cc2)[C@]12C(=O)Nc1ccc(I)cc12	1.14	-0.886	-0.887	-1.5 (inactive)	1.49	0.677	0.463	1.43	0.719	0.0677	1.42	-1.21	0.801	-0.0021	-0.451	0.0825	-0.705	-0.632	0.339	0.975
CC(C)OC(=O)CC(=O)CC(O)c1ccc([N+](=O)[O-])cc1 (stereo not given)	0.541	0.749	1.14	0.162 (inactive)	0.314	0.132	-0.41	0.198	-0.953	0.527	1.13	-0.601	-0.698	-0.759	-0.833	0.093	0.163	0.431	0.47	-0.292
COCCOC(=O)N1C(=O)[C@@]2(c3cc(C#CC4(O)CCCCCC4)ccc31)[C@H](c1ccc(OCCO)cc1)N1[C@H](c3ccccc3)[C@H](c3ccccc3)OC(=O)[C@H]1[C@@H]2C(=O)Nc1nc2ccccc2s1	1.41	0.722	0.208	0.268 (inactive)	1.05	0.522	0.538	1.33	0.559	0.308	1.22	-2.43	0.985	1.35	0.249	-0.006	0.214	0.721	1	0.968
CCCCCN1CC=CC23O[C@@H]4/C=C\CCC(C)OC(=O)C4[C@H]2C(=O)N(CCCCCCO)[C@@H]3C1=O (stereo not given in full)	1.44	-0.219	0.248	-0.833 (inactive)	-0.381	-0.459	-0.434	-0.303	-0.397	1.13	0.342	0.499	-0.78	-0.384	0.369	-0.202	-0.0146	-0.12	0.171	-0.267
CN(C)C(=O)[C@@]1(Cc2ccccc2N=[N+]=[N-])N=C(c2ccc(OCCCO)cc2)O[C@H]1c1ccccc1	1.36	0.605	1.35	0.22 (inactive)	0.607	1.22	-0.103	0.465	-0.217	0.787	0.0896	-2.52	0.123	2.4	1.09	0.103	-0.0022	-0.743	1.32	2.17
COC(=O)c1c2oc(c1C(=O)OC)C(=O)N1CCC[C@H]1Cn1nncc1CN(Cc1ccccc1)C(=O)N[C@H](CO)CC2	0.614	-0.304	-0.0048	0.733 (inactive)	0.627	-0.103	0.327	-0.0361	-0.113	0.309	0.289	0.253	0.239	0.724	0.169	-0.0738	-0.221	-0.296	-0.285	-0.524
O=C1c2ccccc2[C@](Cc2ccccc2I)(C(=O)NC2CC2)[C@H](c2ccc(CO)cc2)N1Cc1ccccc1C(F)(F)F	1.43	-0.349	0.768	-0.987 (inactive)	0.535	-0.265	-0.922	0.32	-0.74	-0.771	1.45	-2.2	-1.16	0.463	-0.541	-0.0735	-0.147	-0.484	0.103	0.968
CCCC=C(CCC)[C@@H](NS(=O)(=O)c1cccc2cccnc12)c1ccc(-c2ccccc2)cc1	0.757	0.939	0.75	-0.301 (inactive)	1	1.32	0.355	0.909	-0.345	-0.278	1.39	-0.0261	0.601	1.62	0.841	0.183	0.432	-0.779	0.765	1.08
COc1ccc([Si](C)(C)[C@H]2[C@H](CCO)O[C@@]3(C(=O)N(Cc4ccc(N5C(=O)c6ccccc6Oc6ccccc65)cc4)c4ccccc43)[C@@H]2C)cc1	0.094	-0.0509	0.477	-0.964 (inactive)	-0.94	-1.96	-0.732	-1.25	-1.02	-0.917	-0.451	-4.8	-0.804	0.12	0.908	-0.124	0.0121	0.0078	-0.438	-0.516
C=CCC(OC(C)=O)[C@@H]1[C@@H](N(Cc2ccc(-c3ccccc3)cc2)C(=O)c2ccc(C)cc2)c2cc(OCCCO)ccc2N1C(=O)Cc1ccc2ccccc2c1 (stereo not given in full)	-0.334	-0.199	0.0333	-1.84 (inactive)	0.107	-0.197	0.251	-0.274	0.258	0.567	-0.579	-0.588	-0.0611	-0.117	0.53	-0.0794	-0.349	0.0127	1.68	0.0941
